Among the data in the antibiotic and cytotoxicity screens of Wong et al. (2023) are cytotoxicity call values, retold here.

Among all 39,000 compounds or so, about 3,300 (8.5%) were called active. The full list was thinned out, with actives kept by preference.

The test has as its system HepG2. Description: cytotoxicity call (relative viability < 0.9). As to conditions: 10 µM.
Take `CO[C@H]1CN(C)C(=O)c2cc(NC(=O)Nc3cccc(Cl)c3)ccc2OC[C@@H](C)N(C(=O)Nc2c(C)noc2C)C[C@@H]1C`: the cytotoxicity call was “inactive”.
As for `C[C@H]1CN([C@@H](C)CO)C(=O)Cc2cc(NC(=O)Nc3ccc(F)cc3)ccc2O[C@H]1CN(C)Cc1ccc(-c2ccccc2)cc1`, the cytotoxicity call is “active”.
As for `COc1ccc(S(=O)(=O)Nc2ccc3c(c2)C(=O)N([C@@H](C)CO)C[C@H](C)[C@H](CN(C)C(=O)Nc2ccc(C(F)(F)F)cc2)OCCCC[C@H](C)O3)cc1`, the cytotoxicity call was “inactive”.
For `C[C@@H]1CN([C@@H](C)CO)C(=O)c2cc(NC(=O)CCN3CCOCC3)ccc2O[C@@H]1CN(C)Cc1ccc2c(c1)OCO2` the value was “inactive”; for `C=CC[C@H](CC(=O)N(CCO)Cc1ccccc1)C(=O)N[C@@H](COC(=O)[C@H](CC=C)CC(=O)OC(C)(C)C)Cc1c[nH]c2ccccc12`, “inactive”.
For `C[C@@H]1CN([C@H](C)CO)C(=O)c2c(c3ccccc3n2C)-c2ccccc2CO[C@@H]1CN(C)S(=O)(=O)c1ccc(Cl)cc1` the value was “inactive”; for `C[C@H]1CCCCO[C@@H](CN(C)Cc2ccccc2)[C@@H](C)CN([C@@H](C)CO)C(=O)c2cc(NC(=O)Nc3cccc4ccccc34)ccc2O1`, “active”.
For `C[C@@H]1CCCCO[C@@H](CN(C)Cc2ccc3c(c2)OCO3)[C@H](C)CN([C@@H](C)CO)C(=O)c2cc(NC(=O)C3CCCCC3)ccc2O1`, the cytotoxicity call is “inactive”.
For `C[C@H]1CN([C@@H](C)CO)C(=O)Cc2cc(NC(=O)Cn3cnnn3)ccc2O[C@H]1CN(C)CC1CC1` the value was “inactive”; for `C[C@@H]1CN([C@H](C)CO)C(=O)c2cc(NC(=O)Nc3ccc(C(F)(F)F)cc3)ccc2O[C@@H](C)CCCCO[C@H]1CN(C)S(=O)(=O)c1cccs1`, “inactive”; for `C[C@@H]1CN([C@@H](C)CO)S(=O)(=O)c2ccc(C#C[C@@H](C)O)cc2O[C@@H]1CN(C)C(=O)Nc1ccccc1`, “inactive”.
As to `CN(C)CCC(c1ccc(Br)cc1)c1ccccn1.O=C(O)C=CC(=O)O` (stereo not drawn), the cytotoxicity call is “active”.
As for `CC(C)NCC(O)COc1cccc2ccccc12.Cl` (stereo not drawn), the entry is “active”.
For `CC(C)NC(=O)Nc1ccc2c(c1)CC(=O)N([C@@H](C)CO)C[C@H](C)[C@@H](CN(C)S(=O)(=O)c1ccc(F)cc1)O2` the value was “inactive”.
For the molecule `O=S(=O)(NCCCCN(C/C=C/c1ccccc1)C/C=C/c1ccccc1)c1cccc2cnccc12`, the cytotoxicity call is “inactive”.
As for `Cn1cnc(CCNC(=O)C[C@@H]2CC[C@@H]3[C@H](COC[C@@H](O)CN3C(=O)Nc3ccc(Cl)cc3)O2)c1`, the entry is “inactive”.
For `C[C@H]1CN([C@@H](C)CO)C(=O)Cc2cc(NS(=O)(=O)c3cccs3)ccc2O[C@@H]1CN(C)Cc1ccc(Oc2ccccc2)cc1`, the cytotoxicity call was “inactive”.
For `CC[C@@](C)(Nc1n[nH]c(=O)[nH]c1=O)C(=O)O` the value was “inactive”; for `C[C@@H]1CCCCO[C@@H](CN(C)Cc2ccc(C(F)(F)F)cc2)[C@H](C)CN([C@H](C)CO)C(=O)c2cc(NS(=O)(=O)c3ccccc3)ccc2O1`, “inactive”; for `O=C(C[C@@H]1CC[C@H]2[C@@H](COC[C@H](O)CN2S(=O)(=O)c2ccccc2F)O1)NCc1ccccc1Cl`, “inactive”.
For `Cn1cnc(CCNC(=O)C[C@@H]2CC[C@@H]3[C@H](COC[C@@H](O)CN3C(=O)Nc3ccc(C(F)(F)F)cc3)O2)c1` the value was “inactive”; for `COc1ccc(/C=C/CN(C/C=C/c2ccc(OC)cc2)CCCCNS(=O)(=O)c2cccc3cnccc23)cc1`, “active”.
As for `C[C@@H]1CN([C@H](C)CO)C(=O)c2cc(NC(=O)Nc3ccc(F)cc3)ccc2O[C@@H](C)CCCCO[C@H]1CN(C)Cc1ccncc1`, the entry is “inactive”; as for `CO[C@H]1CN(C)C(=O)c2cc(NS(C)(=O)=O)ccc2OC[C@H](C)N(S(C)(=O)=O)C[C@@H]1C`, “inactive”.
For `C/N=C1/S[C@@H]2CS(=O)(=O)C[C@@H]2N1C`, the cytotoxicity call was “inactive”.
For `C[C@@H]1CCCCO[C@H](CN(C)C(=O)Nc2ccc(C(F)(F)F)cc2)[C@@H](C)CN([C@H](C)CO)C(=O)c2cc(NS(=O)(=O)c3cn(C)cn3)ccc2O1` the value was “inactive”; for `C[C@@H]1CCCCO[C@H](CN(C)C(=O)Nc2ccc(C(F)(F)F)cc2)[C@H](C)CN([C@H](C)CO)C(=O)c2cc(NS(=O)(=O)c3cn(C)cn3)ccc2O1`, “inactive”.
For the molecule `C[C@@H]1CN([C@@H](C)CO)S(=O)(=O)c2ccc(-c3cccc(C#N)c3)cc2O[C@H]1CN(C)C(=O)c1ccncc1`, the cytotoxicity call is “inactive”.
For `C[C@@H]1CCCCO[C@H](CN(C)S(C)(=O)=O)[C@@H](C)CN([C@H](C)CO)C(=O)c2cc(NC(=O)Nc3ccc(C(F)(F)F)cc3)ccc2O1` the value was “inactive”.
Turning to `CN(C)CCCNC(=O)C[C@@H]1CC[C@@H]2[C@@H](COc3ccc(NC(=O)c4ccccc4F)cc3C(=O)N2C)O1`, the cytotoxicity call is “inactive”.
As for `C[C@@H]1CN([C@@H](C)CO)C(=O)c2cccc(NS(=O)(=O)c3ccc(Cl)cc3)c2O[C@@H]1CN(C)Cc1ccc(-c2ccccc2)cc1`, the entry is “active”; as for `C[C@@H]1CCCCO[C@@H](CN(C)Cc2ccc(C(F)(F)F)cc2)[C@H](C)CN([C@H](C)CO)C(=O)c2cc(NC(=O)C3CCCCC3)ccc2O1`, “inactive”; as for `C[C@H](CO)N1C[C@H](C)[C@H](CN(C)Cc2ccc(Oc3ccccc3)cc2)Oc2c(NC(=O)NC3CCCCC3)cccc2C1=O`, “active”.
With `Nc1nc(N)c2nc(CNc3ccc(C(=O)NC(CCC(=O)O)C(=O)O)cc3)cnc2n1` (stereo not drawn), the cytotoxicity call is “active”.
For the molecule `C[C@H](CO)N1C[C@H](C)[C@H](CN(C)C(=O)Nc2ccc3c(c2)OCO3)OCCCC[C@H](C)Oc2ccc(NC(=O)Nc3cccc4ccccc34)cc2C1=O`, the cytotoxicity call was “inactive”.
For `CCS(=O)(=O)Nc1ccc2c(c1)C(=O)N(C)[C@@H]1CC[C@H](CC(=O)N[C@@H]3CCN(Cc4ccccc4)C3)O[C@H]1CO2` the value was “inactive”; for `CCOC(=O)c1cc2c(c(-c3cccc(C#CCN(C)C)c3)n1)[C@@H](CCO[Si](C)(C)C(C)(C)C)N([S@](=O)C(C)(C)C)C2`, “active”; for `C[C@@H]1CN([C@H](C)CO)C(=O)Cc2cc(NC(=O)Nc3ccc(C(F)(F)F)cc3)ccc2O[C@H]1CN(C)C(=O)Nc1ccc2c(c1)OCO2`, “inactive”.
As for `N#Cc1ccc(CN)cc1`, the entry is “inactive”; as for `OCC1CCNCC1`, “inactive”.
As for `C[C@H](CO)N1C[C@H](C)[C@@H](CN(C)C(=O)Nc2ccc(C(F)(F)F)cc2)OCCCC[C@H](C)Oc2ccc(NC(=O)Nc3ccc(F)cc3)cc2C1=O`, the entry is “inactive”.
Regarding `CO[C@H]1C[C@H](O[C@H]2[C@H](C)O[C@@H](O[C@@H]3/C(C)=C/C[C@@H]4C[C@@H](C[C@]5(C=C[C@H](C)[C@@H](C6CCCCC6)O5)O4)OC(=O)[C@@H]4C=C(C)[C@@H](O)[C@H]5OC/C(=C\C=C\[C@@H]3C)[C@]54O)C[C@@H]2OC)O[C@@H](C)[C@@H]1O`, the cytotoxicity call is “inactive”.
For the molecule `CC(C)(C)NCC(O)COc1cccc2c1CC(O)C(O)C2` (stereo not drawn), the cytotoxicity call is “inactive”.
For `Cc1noc(C)c1NC(=O)Nc1ccc2c(c1)C(=O)N([C@H](C)CO)C[C@H](C)[C@H](CN(C)Cc1ccc(Cl)c(Cl)c1)OCCCC[C@H](C)O2` the value was “inactive”; for `C[C@H]1CN([C@@H](C)CO)C(=O)c2cc(NC(=O)Nc3ccc(C(F)(F)F)cc3)ccc2O[C@@H]1CN(C)Cc1ccccc1`, “inactive”; for `COc1ccc(NC(=O)Nc2ccc3c(c2)[C@@H]2C[C@@H](CC(=O)N4CCN(C)CC4)O[C@@H](CO)[C@@H]2O3)cc1`, “inactive”.
For `C[C@H](CO)N1C[C@H](C)[C@@H](CN(C)Cc2ccc3c(c2)OCO3)Oc2ccc(NC(=O)Nc3cccc4ccccc34)cc2CC1=O` the value was “inactive”; for `CC(C)C#Cc1ccc2c(c1)O[C@@H](CN(C)C(=O)Cc1ccccn1)[C@H](C)CN([C@@H](C)CO)S2(=O)=O`, “inactive”; for `C[C@H](CO)N1C[C@H](C)[C@@H](CN(C)Cc2ccncc2)Oc2ccc(NC(=O)Nc3ccc(C(F)(F)F)cc3)cc2C1=O`, “inactive”.
In the case of `O=C(C[C@@H]1C[C@@H]2c3cc(NS(=O)(=O)c4ccc(F)cc4)ccc3O[C@@H]2[C@@H](CO)O1)NCc1ccc(Oc2ccccc2)cc1`, the cytotoxicity call is “inactive”.
For `Cc1ccc(S(=O)(=O)Nc2ccc3c(c2)CC(=O)N([C@H](C)CO)C[C@@H](C)[C@H](CN(C)S(=O)(=O)c2cn(C)cn2)O3)cc1` the value was “inactive”; for `CCOC(=O)C(CCc1ccccc1)NC1CCc2ccccc2N(CC(=O)O)C1=O.Cl` (stereo not drawn), “inactive”.
As for `Cc1ccc(S(=O)(=O)N(C)C[C@@H]2Oc3ccc(NS(C)(=O)=O)cc3CC(=O)N([C@@H](C)CO)C[C@H]2C)cc1`, the cytotoxicity call was “inactive”.
As for `C[C@@H]1CN([C@H](C)CO)C(=O)Cc2cc(NC(=O)Nc3ccc(C(F)(F)F)cc3)ccc2O[C@@H]1CN(C)CC1CCCCC1`, the entry is “active”.
On to `Cc1ccc(S(=O)(=O)N(C)C[C@@H]2OCCCC[C@H](C)Oc3ccc(NC(=O)Cc4ccccc4)cc3C(=O)N([C@H](C)CO)C[C@H]2C)cc1`, for which the cytotoxicity call is “inactive”.
Regarding `O=C(C[C@@H]1C[C@H]2c3cc(NC(=O)Cc4ccncc4)ccc3O[C@H]2[C@H](CO)O1)NCc1ccc2c(c1)OCO2`, the cytotoxicity call was “inactive”.
For `C[C@H](CO)N1C[C@H](C)[C@@H](CN(C)Cc2ccc(C(=O)O)cc2)Oc2ccc(NC(=O)c3ccncc3)cc2C1=O`, the cytotoxicity call was “inactive”.
For the molecule `CCCNC(=O)N(C)C[C@@H]1Oc2cc(-c3ccccc3F)ccc2S(=O)(=O)N([C@@H](C)CO)C[C@@H]1C`, the cytotoxicity call was “inactive”.
`C[C@H]1CN([C@@H](C)CO)C(=O)CCCn2nncc2CO[C@@H]1CN(C)C(=O)Nc1cccc2ccccc12`: the cytotoxicity call was “inactive”.
`COCCOC(=O)N1C(=O)[C@@]2(c3cc(C#CC4=CCCCC4)ccc31)[C@H](c1ccc(OCCO)cc1)N1[C@H](c3ccccc3)[C@H](c3ccccc3)OC(=O)[C@H]1[C@@H]2C(=O)N1CCc2cc(OC)c(OC)cc2C1`: the cytotoxicity call was “active”.
As for `COc1cc2c(NC3CCN(C)CC3)nc(N3CCCN(C)CC3)nc2cc1OCCOCCN(C)C`, the entry is “inactive”.
As for `C[C@@H]1CN([C@@H](C)CO)C(=O)c2cc(NS(=O)(=O)c3cn(C)cn3)ccc2O[C@@H](C)CCCCO[C@@H]1CN(C)C(=O)Nc1cccc2ccccc12`, the entry is “active”; as for `C[C@H](CO)N1C[C@H](C)[C@@H](CN(C)S(C)(=O)=O)OCCCC[C@H](C)Oc2ccc(NC(=O)Nc3ccc(C(F)(F)F)cc3)cc2C1=O`, “inactive”.
